The structures appear in SMILES notation. Counter-ions that a name gives are not always drawn. ± gives the standard deviation of the averaged measurements.

For 39 molecules, relative cell viability results are on record in the supplement of paper PMC9588786.
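Note: viability read as CCK-8 absorbance at 450 nm in cells co-exposed to the GPX4 inhibitor RSL3, relative to a 0.01% DMSO vehicle control.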

This assay deals with HT-1080. The assay can be described thus: relative cell viability with RSL3 co-treatment (fraction of control); higher = stronger protection from RSL3-induced ferroptosis (higher viability). The note with it: 10 µM.
For the molecule `Cc1ccc(C(=O)Nc2cccc(C(F)(F)F)c2)cc1Nc1nc(-c2cccnc2)nc2c1cnn2C`, the relative cell viability is 0.473 ± 0.23.

Regarding `COc1cc(Nc2c(C#N)cnc3cc(OCCCN4CCN(C)CC4)c(OC)cc23)c(Cl)cc1Cl` [Bosutinib (SKI-606)], the relative cell viability stood at 0.867 ± 0.035.

In the case of `N#Cc1c(NC(=O)c2cccc3ccccc23)sc2c1CCCC2` [JNK Inhibitor IX], the relative cell viability worked out at 0.573 ± 0.049.

Consider `COc1cc2ncnc(Nc3ccc(Cl)cc3F)c2cc1OC`, for which the relative cell viability turned out to be 0.757 ± 0.14.

`COc1ccc(COc2cc3oc(=O)c4cc(C(C)O)ccc4c3cc2OC)cc1` (centres undefined) [Palomid 529 (P529)]: the relative cell viability is 0.537 ± 0.2.

Take `FC(F)(F)c1ccc(/C=C/c2nc(COc3ccc(CCCCn4ccnn4)cc3)co2)cc1` [Mubritinib (TAK 165)]: the relative cell viability was determined as 0.653 ± 0.1.

As to `Cc1ccc2nc(NCCN)c3ncc(C)n3c2c1`, the relative cell viability came to 0.703 ± 0.015.

Regarding `O=C1NC(=O)C(=Cc2ccc(-c3ccc(F)cc3)o2)S1` (stereo in doubt), the relative cell viability is 0.887 ± 0.11.

Take `O=C(NOCC(O)CO)c1cc(Br)c(F)c(F)c1Nc1ccc(I)cc1F` (centres undefined): the relative cell viability is 0.897 ± 0.061.

Take `O=C(Nc1c[nH]nc1-c1nc2ccc(CN3CCOCC3)cc2[nH]1)NC1CC1`: the relative cell viability is 0.35 ± 0.14.

`Oc1c(F)cc(-c2cnccc2-c2ccc(N3CCOCC3)cc2)cc1F`: the relative cell viability is 0.757 ± 0.072.

For the molecule `N=C(N)NC(=N)NCCc1ccccc1` [Phenformin HCl], the relative cell viability came out at 0.877 ± 0.042.

Take `CN1CCN(c2cccc(Nc3nc4c(-c5ccc(S(C)(=O)=O)cc5)cccn4n3)c2)CC1`: the relative cell viability turned out to be 1.21 ± 0.03.

As for `Cc1cnc(Nc2ccc(OCCN3CCCC3)cc2)nc1Nc1cccc(S(=O)(=O)NC(C)(C)C)c1`, the relative cell viability came to 0.433 ± 0.093.

With `Nc1ncnc2c1c(-c1cnc3[nH]ccc3c1)nn2C1CCCC1`, the relative cell viability was found to be 0.397 ± 0.092.

Consider `C=CCc1ccc(O)c(-c2ccc(O)c(CC=C)c2)c1` [Honokiol], for which the relative cell viability worked out at 0.85 ± 0.04.

Take `c1cncc(CN2CCC(n3ncc4c(N5CCOCC5)nc(-c5ccc6[nH]ccc6c5)nc43)CC2)c1`: the relative cell viability came to 0.347 ± 0.13.

As for `COc1ccc(-c2ccc3c(N4CCOC[C@@H]4C)nc(N4CCOC[C@@H]4C)nc3n2)cc1CO`, the relative cell viability amounted to 0.893 ± 0.13.

For the molecule `Clc1ccc(C2(c3ccc(-c4cn[nH]c4)cc3)CCNCC2)cc1`, the relative cell viability turned out to be 0.373 ± 0.068.

Regarding `CCc1cccc(CC)c1NC(=O)N1Cc2[nH]nc(NC(=O)c3ccc(N4CCN(C)CC4)cc3)c2C1`, the relative cell viability was found to be 0.53 ± 0.087.

With `O=C1NC(=O)[C@@H](c2cn3c4c(cccc24)CCC3)[C@@H]1c1c[nH]c2ccccc12` [Tivantinib (ARQ 197)], the relative cell viability turned out to be 0.64 ± 0.085.

For `C=CC(=O)Nc1ccc2ncnc(Nc3ccc(OCc4cccc(F)c4)c(Cl)c3)c2c1`, the relative cell viability was 1.01 ± 0.01.

As to `O=c1sn(-c2cccc3ccccc23)c(=O)n1Cc1ccccc1` [Tideglusib], the relative cell viability stood at 0.74 ± 0.035.

Turning to `Cc1cc(Nc2nc(N[C@@H](C)c3ncc(F)cn3)ncc2Cl)[nH]n1`, the relative cell viability came to 0.597 ± 0.12.

`Cc1[nH]c(/C=C2\C(=O)Nc3ccccc32)c(C)c1CCC(=O)O` [Orantinib (TSU-68, SU6668)]: the relative cell viability was found to be 0.903 ± 0.057.

Regarding `C=CC(=O)Nc1cccc(Oc2nc(Nc3ccc(N4CCN(C)CC4)cc3)ncc2Cl)c1`, the relative cell viability came to 0.337 ± 0.057.

Take `CC(C)c1cnn2c(NCc3ccccc3)cc(NCCCCCCN)nc12`: the relative cell viability was found to be 0.623 ± 0.085.

Consider `CO[C@H]1C[C@@H]2CC[C@@H](C)[C@@](O)(O2)C(=O)C(=O)N2CCCC[C@H]2C(=O)O[C@H]([C@H](C)C[C@@H]2CC[C@@H](OCCO)[C@H](OC)C2)CC(=O)[C@H](C)/C=C(\C)[C@@H](O)[C@@H](OC)C(=O)[C@H](C)C[C@H](C)/C=C/C=C/C=C/1C` [Everolimus (RAD001)], for which the relative cell viability was found to be 0.607 ± 0.13.

For the molecule `CCc1ccc(/C=C2/SC(=S)NC2=O)cc1`, the relative cell viability was 0.62 ± 0.087.

Turning to `COc1cc2nccc(Oc3ccc(NC(=O)C4(C(=O)Nc5ccc(F)cc5)CC4)cc3)c2cc1OC`, the relative cell viability was 0.7 ± 0.21.

In the case of `C=CC(=O)N1CCC[C@@H](n2nc(-c3ccc(Oc4ccccc4)cc3)c3c(N)ncnc32)C1`, the relative cell viability was 0.933 ± 0.11.

Turning to `CCOC(=O)c1cnc2ccc(-c3cncc(NS(=O)(=O)c4ccccc4)c3)cn12`, the relative cell viability worked out at 0.717 ± 0.09.

On to `COc1ccc(-c2ccc3c(N4CCOCC4)nc(N4C[C@@H](C)O[C@@H](C)C4)nc3n2)cc1CO`, for which the relative cell viability stood at 0.7 ± 0.07.

As for `CNC(=O)CN1CCC(Oc2cc3c(Nc4cccc(Cl)c4F)ncnc3cc2OC)CC1` [Sapitinib (AZD8931)], the relative cell viability amounted to 0.56 ± 0.095.

Turning to `Cc1ccc(C(=O)Nc2ccc(CN3CCN(C)CC3)c(C(F)(F)F)c2)cc1C#Cc1cnc2cccnn12`, the relative cell viability is 0.64 ± 0.11.

With `CCCCCCCCCCCCCCCCOP(=O)([O-])OCC[N+](C)(C)C` [Miltefosine], the relative cell viability turned out to be 0.6 ± 0.13.

For the molecule `COc1cc2ncnc(Oc3cccc(NC(=O)Nc4cc(C(C)(C)C(F)(F)F)on4)c3)c2cc1OC`, the relative cell viability was found to be 0.68 ± 0.17.

As for `O=C(O)c1ccc(-c2c[nH]c3ncc(-c4ccccc4)cc23)cc1C1CCCC1`, the relative cell viability amounted to 0.81 ± 0.017.

For the molecule `CCCNC(=O)Nc1ccc(Oc2ncnc3cc(OC)c(OC)cc23)cc1Cl`, the relative cell viability stood at 0.757 ± 0.42.
